Where “and” joins values, the source holds several entries; their conditions need not be identical. Equal values may be shown once. Some compounds were tested as several samples or in several runs, with calls that do not always agree. Calls of active or inactive are those of the source. Rule for the calls: active = hit-call score of the fitted dose curve at least 0.9, where 1 is the maximum; inactive = score below 0.9.
assay: ATG_MRE_CIS: Attagene CIS-FACTORIAL HepG2 Assay for human Metal Responsive Element (MRE) (AID 2282954); conditions: HepG2 MRE cis-reporter transcription, Attagene multiplex; actives raise or lower the signal
Experimental: ATG_CIS is a cell-based, multiplexed-readout assay that uses HepG2, a human liver cell line, with measurements taken at 24 hours after chemical dosing in a 24-well plate.ATG_MRE_CIS is one of 52 assay component(s) measured or calculated from the ATG_CIS assay. It is designed to make measurements of mRNA induction, a form of inducible reporter, as detected with fluorescence intensity signals by Reverse transcription polymerase chain reaction (RT-PCR) and Capillary electrophoresis technology.Data from the assay component ATG_MRE_CIS was analyzed into 1 assay endpoint. This assay endpoint, ATG_MRE_CIS, was analyzed with bidirectional fitting relative to DMSO as the negative control and baseline of activity. Using a type of inducible reporter, measures of mRNA for gain or loss-of-signal activity can be used to understand the reporter gene at the transcription factor-level as they relate to the gene MTF1. Furthermore, this assay endpoint can be referred to as a primary readout, because this assay has produced multiple assay endpoints where this one serves a reporter gene function. To generalize the intended target to other relatable targets, this assay endpoint is annotated to the dna binding intended target family, where the subfamily is zinc finger.
Human liver HepG2 cells are transiently transfected with multiple reporter transcription units (MRTUs) in 6-well plates using FuGene 6 reagent (Roche; 3 ml FuGene/1 mg DNA). The MRTU constructs are regulated by a cis-regulating element (promoter). […] A major difference between the CIS and TRANS system is that in CIS activities of endogenous TFs are measured, whereas the TRANS assay evaluates changes in activities of exogenous, chimeric NR-Gal4 proteins. […] At the end of 24 hour incubation, total RNA was isolated using TriZol reagent (Invitrogen). The isolated RNA is then reverse-transcribed using oligo(dT) primer and Mo-MLV reverse transcriptase (Invitrogen) with DNAse I (Ambion) treatment for 30 min. The one-tenth of the produced cDNA was amplified by PCR using Taq DNA polymerase (Invitrogen) and two reporter sequence-specific primers. The PCR products were fluorescently labeled by primer extension with 6-arboxyfluorescein (6-FAM) 5'-labeled reporter sequence-specific primer (2 min at 95 C, 20 s at 68 C and 10 min at 72 C) and these products were digested with 5U of HpaI (New England Biolabs) for 2h at 37 C. The fragments were purified using Qiaquick PCR columns (Qiagen), analyzed on an ABI 3130xL genetic analyzer (Applied Biosystems) with peak positions identified by using a set of X-rhodamine (ROX)-labeled MapMarker1000 molecular weight standards (BioVentures). The raw capillary electrophoresis data was processed using Attagraph software (Attagene).

| Compound | AC50 | outcome |
| --- | --- | --- |
| COC(=O)N(OC)c1ccccc1COc1ccn(-c2ccc(Cl)cc2)n1 | 2.65 µM (active) | – |
| CC(C)(C)c1ccc(CSc2cnn(C(C)(C)C)c(=O)c2Cl)cc1 | 7.83 µM (active) | – |
| COC(=O)C=C(C)OP(=O)(OC)OC | – | inactive |
| Cc1ccc(-c2c(Cl)nc(C#N)n2S(=O)(=O)N(C)C)cc1 | – | inactive |
| C=CC1(C)OC(=O)N(c2cc(Cl)cc(Cl)c2)C1=O (stereo not given) | – | inactive |
| CCCCOC(=O)c1ccccc1C(=O)OCCCC | 41.4 µM (active) | inactive |
| Oc1ccccc1-c1ccccc1 | 65.7 µM (active) | inactive |
| CCCC1COC(Cn2cncn2)(c2ccc(Cl)cc2Cl)O1 (stereo not given) | 50 µM (active) | inactive |
| CCCN(CCC)c1c([N+](=O)[O-])cc(S(N)(=O)=O)cc1[N+](=O)[O-] | – | inactive |
| COC(=O)c1ccccc1C(=O)OC | – | inactive |
| CO/C=C(/C(=O)OC)c1ccccc1Oc1cc(Oc2ccccc2C#N)ncn1 | 50 µM (active) [middle of 6 runs] | – |
| CCON=C(CC)C1=C(O)CC(c2c(C)cc(C)cc2C)CC1=O (stereo not given) | – | inactive |
| C=CCC1=C(C)[C@@H](OC(=O)[C@@H]2[C@@H](C=C(C)C)C2(C)C)CC1=O | 5.26 µM (active) | – |
| COc1ccc(C(c2ccc(OC)cc2)C(Cl)(Cl)Cl)cc1 | 65.1 µM (active) and 15.6 µM (active) and 11.9 µM (active) | inactive |
| COc1nc(C)nc(NC(=O)NS(=O)(=O)c2ccccc2Cl)n1 | – | inactive |
| CCCCNC(=O)OCC#CI | 35.9 µM (active) | inactive |

| Compound | AC50 | outcome |
| --- | --- | --- |
| CNC(=O)ON=CC(C)(C)SC | – | inactive |
| N#CC(CCc1ccc(Cl)cc1)(Cn1cncn1)c1ccccc1 (stereo not given) | – | inactive |
| O=C(O)COc1nc(Cl)c(Cl)cc1Cl | – | inactive |
| Cc1cc(Cl)ccc1OCC(=O)O | – | inactive |
| CCOC(=O)C(Cl)Cc1cc(-n2nc(C)n(C(F)F)c2=O)c(F)cc1Cl (stereo not given) | – | inactive |
| C#CCOS(=O)OC1CCCCC1Oc1ccc(C(C)(C)C)cc1 (stereo not given) | 2.4 µM (active) | – |
| N#Cc1cc(Br)c(O)c(Br)c1 | 39.9 µM (active) | – |
| CCOP(=S)(OCC)SCn1c(=O)oc2cc(Cl)ccc21 | 66.2 µM (active) | – |
| CC(Oc1ccc(Cl)cc1Cl)C(=O)O (stereo not given) | – | inactive |
| COc1nc(NC(C)C)nc(NC(C)C)n1 | – | inactive |
| OC(c1ccc(Cl)cc1)(c1cncnc1)c1ccccc1Cl (stereo not given) | 70.8 µM (active) | inactive |
| CC(C)C1(C)N=C(c2nc3ccccc3cc2C(=O)O)NC1=O (stereo not given) | – | inactive |
| COP(N)(=O)SC (stereo not given) | – | inactive |
| N#Cc1nn(-c2c(Cl)cc(C(F)(F)F)cc2Cl)c(N)c1S(=O)C(F)(F)F (stereo not given) | 38.8 µM (active) | inactive |
| CNC(=S)S | 70.4 µM (active) | inactive |
| CON(C)C(=O)Nc1ccc(Cl)c(Cl)c1 | – | inactive |

From PubChem BioAssay (EPA / NIEHS)
